WRN helicase inh – qHTS for Inhibitors of WRN Helicase | Bifunctional 3'-5' exonuclease/ATP-dependent helicase WRN (Homo sapiens), Q14191 | WRN helicase unwinding, fluorescent forked duplex, kinetic | Potency, µM (titrated, usually from 114 µM), without a hit: at the highest dose activity change, negative = inhibition, hits mostly inhibitors | 360,000 compounds, 0.46% hits | AID 651768, 2012; also: potency is read from the fitted curve at half-maximal effect; % is scaled to controls: 0 for no effect and ±100 for the full control effect; nearly all actives have a fitted effect of over 55% in size
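Enzyme (20 nM final) and test compound sit together 15 min at room temperature before substrate addition. Substrate is a single-forked duplex oligonucleotide (100 nM) labelled with fluorophore and quencher, with 2 mM ATP; helicase unwinding raises red fluorescence, read kinetically.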
PI5P4Ka inh – qHTS for Inhibitors of phosphatidylinositol 5-phosphate 4-kinase (PI5P4K); Phosphatidylinositol 5-phosphate 4-kinase type-2 alpha (Homo sapiens), P48426; max response, %; 330,000 compounds, 1.2% hits; PI5P4Kalpha enzyme, ADP-Glo luminescence, 60 min; active compounds read low; active = max response of -50% or lower; inconclusive = between -30% and -50%; inactive = -30% or higher; also: value at the top dose of about 77 µM; % is scaled to controls: 0 for no effect and ±100 for the full control effect
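Quantitative HTS of the MLSMR library against PI5P4Kalpha with substrate. ATP added last at 5 microM final; room temperature, 60 minutes. Remaining ATP depleted, ADP converted and read as luminescence.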
FEN1 inh – qHTS Assay for the Inhibitors of Human Flap endonuclease 1 (FEN1). Recombinant FEN1 flap cleavage, fluorescence, 15 min. 390,000 compounds, 0.35% hits. AID 588795, 2011. Potency, µM (doses to about 114 µM), inactives show at the top dose activity change, negative = inhibition, usual class: inhibitors. P39748; also: potency is read from the fitted curve at half-maximal effect; % is scaled to controls: 0 for no effect and ±100 for the full control effect; nearly all actives have a fitted effect of over 65% in size
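Compounds are tested as a concentration series against 10 nM FEN1; after a 15 min room-temperature preincubation, 50 nM substrate starts cleavage, with plate reads at 0 and 15 min. Normalized responses are fitted by a Hill equation.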
PLK1 PBD block – qHTS for Inhibitors of PLK1-PDB (polo-like kinase 1 - polo-box domain): Primary Screen; Serine/threonine-protein kinase PLK1 (Homo sapiens), P53350; Plk1 PBD binding of FITC phosphopeptide, fluorescence polarization; Potency, µM, inactives show max response, negative = inhibition, actives largely listed as inhibitors; 360,000 compounds, 2.8% hits; also: potency is read from the fitted curve at half-maximal effect; series mostly up to about 57 µM; % is scaled to controls: 0 for no effect and ±100 for the full control effect; nearly all actives have a fitted effect of over 65% in size
TCR act – Activators of T cell receptors: qHTS campaign | primary human leukocytes, anti-CD3, IL-2 HTRF, 48 h | Potency, µM (titrated, usually from 9.22 µM), inactives show at the top dose activation of IL-2 secretion, actives largely listed as activators | 330,000 tested, under 10 active | AID 504894, 2011; also: % of control where 0% means no effect
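HTRF read-out of IL-2 secretion: europium cryptate donor excited at 320nm, d2 acceptor emission at 665nm. Cells were primary human leukocytes incubated 48 hr with compounds and a-CD3 beads, supplying TCR signal only.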
VDR inh – Inhibitors of the vitamin D receptor (VDR): qHTS | VDR-SRC2-3 peptide fluorescence polarization, 2 h | Potency, µM, for the others: max response, negative = inhibition, most hits filed as inhibitors | AID 504847, 2011 | 400,000 compounds, 0.93% hits | Vitamin D3 receptor (Homo sapiens), P11473; also: potency is read from the fitted curve at half-maximal effect; % is scaled to controls: 0 for no effect and ±100 for the full control effect
Target sequence (P11473 whole entry, looked up): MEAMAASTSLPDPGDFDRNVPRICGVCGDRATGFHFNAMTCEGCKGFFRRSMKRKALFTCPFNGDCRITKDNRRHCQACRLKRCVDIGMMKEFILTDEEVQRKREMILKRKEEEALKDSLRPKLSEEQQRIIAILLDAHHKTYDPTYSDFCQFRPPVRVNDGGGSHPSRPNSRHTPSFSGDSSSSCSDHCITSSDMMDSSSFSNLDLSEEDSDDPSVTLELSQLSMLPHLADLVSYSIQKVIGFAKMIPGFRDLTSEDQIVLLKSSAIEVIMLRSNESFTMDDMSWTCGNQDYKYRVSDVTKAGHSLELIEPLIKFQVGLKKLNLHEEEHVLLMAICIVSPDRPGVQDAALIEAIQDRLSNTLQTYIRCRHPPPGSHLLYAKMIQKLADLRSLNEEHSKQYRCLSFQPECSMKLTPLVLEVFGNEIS
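VDR–SRC2-3 interaction, FP format. Cmpds 23 nl via pintool, brief spin, 2 h ambient incubation.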
ADP-Glo interf – qHTS for Inhibitors of PI5P4K: ADP-Glo counter assay. shares compounds with PI5P4Ka inh. Potency, µM (doses to about 76.9 µM), for inactives: top-dose activity change, negative = inhibition, actives largely listed as inhibitors. ADP-Glo detection counter-screen, luciferase luminescence, no enzyme. 1,100 tested, under 10 active
* = called active by the depositor; ? = inconclusive; . = no result shown; [ ] = another dose, or the depositor's remark. Most compounds without a hit are left out; they make up all but 3.7% or so of the library. Unless noted, calls follow the shape of the dose curve; as a rule, active = well fitted curve in the direction sought with a large enough effect; inconclusive = small, poorly fitted or top-dose-only effect, or another doubt; inactive = no such curve, though single readings can be large; an effect the other way counts as inactive or inconclusive.

SMILES | WRN helicase inh | PI5P4Ka inh | FEN1 inh | PLK1 PBD block | TCR act | VDR inh | ADP-Glo interf
CS(=O)(=O)Nc1ccc(C2=NN(C(=O)c3ccco3)C(c3cccc(F)c3)C2)cc1 (stereo unspecified) | -12% | -65* | -13% | -6% | 6% | -5% | 0%
CC(C)(C)c1csc(NC(=O)c2ccc3nccnc3c2)n1 | -3% | -52* | -6% | -28% | 0% | -6% | -5%
Cc1ccc(Nc2nc(NCc3ccco3)c3ccccc3n2)cc1 | -22% | . | -30% | 4% | 0% | 0% | -2%
CCOC(=O)C(C)Sc1ccc2nnc(-c3ccc(OCC)cc3)n2n1 (stereo unspecified) | . | . | -11% | . | . | -2% | .
O=C(COc1cccc2ccccc12)Nc1ccc(Cl)cc1C(=O)O | -15% | -54* | -17% | 27µM* | 1% | ? | -1%
COc1ccc(CC(=O)N2CCc3cc(OC)c(OC)cc3C2COc2ccc(OC)cc2)cc1 (stereo unspecified) | . | . | -1% | . | . | 5% | .
O=C(CSc1nc2ccc(Cl)cc2[nH]1)N1CCN(C(=O)c2ccco2)CC1 | ? | -65* | -2% | ? | -7%[46.1 µM] | -14% | -6%
O=C(NCc1ccco1)c1c2c(nc3ccccc13)CCC2 | 45µM* | -71* | ? | 3µM* | 4% | 1% | 0%
Cc1cc2nc(NC(=O)C3(C)CCN3C(=O)C(C)C)[nH]c2cc1C (stereo unspecified) | -6% | ? | . | -10% | . | . | -13%
COc1ccc(CNC(=O)COC(=O)CCc2nc3ccccc3c(=O)[nH]2)cc1 | -24% | 8 | -2% | -14% | 14% | -3% | .
CCC1=Nc2cc(C(=O)O)ccc2Sc2ccccc21 | 4% | -57* | 12% | -19% | 5% | -2% | -2%
N#Cc1ccccc1S(=O)(=O)N1CCN(C(=O)C2COc3ccccc3O2)CC1 (stereo unspecified) | ? | -52* | -5% | -19% | 4% | -16% | -2%
O=C(NCc1ccccc1)C(c1ccccc1)n1c(=O)c(-c2ccco2)nc2ccccc21 (stereo unspecified) | -17% | -64* | . | ? | . | . | -4%
CN(C)c1ccc(/C=C/C=C2/C=Cc3ccccc32)cc1 | . | . | -5% | . | . | . | .
O=c1cc(-c2ccccc2)[nH]n1-c1nc2ccccc2[nH]1 | -6% | -76* | 7% | -8% | -3% | -21% | 2%
O=C(/C=C/c1cccs1)Nc1nc(-c2ccccc2)cs1 | -14% | . | ? | -5% | -4% | -8% | .
COc1cccc(/C=N/NC(=O)C(=O)N/N=C/c2cccc(OC)c2OC)c1OC | 3% | -9 | 3% | -11% | 1%[46.1 µM] | -9% | .
COc1cc(/C=C2\SC(=S)N(NC(C)=O)C2=O)ccc1OC(=O)c1ccco1 | -22% | -12 | 14% | -8% | -3% | 5% | .
CC(C)(C)NC(=O)C(c1ccco1)N(C(=O)Cn1nnc(-c2ccc(F)cc2)n1)c1cccc(F)c1 (stereo unspecified) | -1% | . | -19% | -7% | -5%[46.1 µM] | -9% | .
Cc1ccc(C)c(N2CCN(CCCNC(=O)Cn3c(-c4cccs4)cc4ccccc43)CC2)c1 | . | . | 4% | . | . | 8% | .
CC(C)(C(=O)N1CCC1(C)C(=O)NS(=O)(=O)c1ccc(C#N)cc1)c1ccccc1 (stereo unspecified) | 4% | -25 | . | -14% | . | . | -4%
CCn1cc(C(=O)N2CCN(c3cccc(C)c3C)CC2)c(=O)c2ccc(C)nc21 | ? | -73* | -13% | -6% | -4% | -1% | -7%
CC1=C(/C=C/C(C)=C/C=C/C(C)=C/C(=O)Oc2c(C)c(C)c3c(c2C)CC[C@@](C)(CCC[C@H](C)CCC[C@H](C)CCCC(C)C)O3)C(C)(C)CCC1 | . | . | . | . | . | -4% | .
COc1ccccc1NC(=O)c1nc[nH]c1C(=O)Nc1ccccc1OC | 2% | -3 | -6% | ? | 3% | 2% | .
CSc1ncc(Cl)c(C(=O)Nc2nnc(SC)s2)n1 | 1% | -13 | 1% | 3% | -3% | 6% | .
SMILES | WRN helicase inh | PI5P4Ka inh | FEN1 inh | PLK1 PBD block | TCR act | VDR inh | ADP-Glo interf
O=c1cc(CN2CCN(S(=O)(=O)c3cccc(Cl)c3)CC2)c2ccc(O)cc2o1 | -3%[11.6 µM] | -74* | 1% | -7% | 2% | 2% | -6%
Cc1cc(C)c(C)c(S(=O)(=O)N[C@@H](C)C(=O)OCc2cc(=O)n3cc(Br)ccc3n2)c1C | -5%[11.6 µM] | -52* | 6% | -17% | -5% | 10% | -2%
CNc1ccc(C=O)cc1Br | . | . | 2% | . | . | . | .
Cc1nc(NC(=O)c2ccccc2)sc1-c1cc(C(=O)N2CCOCC2)nn1Cc1ccccc1 | 6% | -55* | . | -12% | . | . | -2%
COc1ccccc1NC(=O)CC(C)n1nc(C)cc1C (stereo unspecified) | . | . | 5% | . | . | 3% | .
COc1ccccc1CNc1nc(NCCOc2ccccc2)c2sccc2n1 | -11% | . | . | -6% | . | . | -6%
O=C(O)/C=C/c1coc2ccccc2c1=O | 2% | -10 | -4% | -15% | 5%[46.1 µM] | -10% | .
N#CN=c1snc(-c2ccccc2)n1-c1ccc(Br)cc1 | . | . | 7% | . | . | -10% | .
O=C(CCC(=O)c1cccs1)Nc1ncccc1O | -32% | -56* | 3% | -13% | -4% | -14% | -2%
CC(=O)NC(c1ccc(C)cc1)c1cc([N+](=O)[O-])c2cccnc2c1O (stereo unspecified) | -12%[57.1 µM] | -59* | -16% | -23% | 0% | -1% | 3%
COc1cc(C(=O)Nc2scc(-c3ccccc3)c2C(=O)O)cc(OC)c1OC | -4% | -71* | -14% | -17% | 0% | -16% | -7%
CCOc1ccccc1CNC(=O)CCCn1c(=O)c2cccn2c2ccc(F)cc21 | . | . | -11% | . | . | 11% | .
Cc1cc(NC(=O)CSc2nc(-c3cccs3)cc(C(F)(F)F)n2)no1 | -8% | . | -3% | -10% | 4% | 8% | .
CC(=O)C1=C(O)C(=O)N(c2ccc(Br)cn2)C1c1ccccc1[N+](=O)[O-] (stereo unspecified) | 10% | -9 | 14% | ? | 9% | 0% | .
C=C1CCC2[C@](C)(CO)[C@H](O)CC[C@@]2(C)[C@@H]1C/C=C1/C(=O)OC[C@H]1O (stereo partly specified) | . | . | . | . | . | -2% | .

Screening results (PubChem BioAssay)
